# Results published in the supplement of paper PMC10121225.
# Where a name gives a salt, the structure may show the parent alone.
# System: hN + hpA co-culture (H1 iNGN2 human neurons + human primary astrocytes)
# Test: presynaptic density (SYNAPSIN1 puncta per MAP2 neurite area), Z-score vs DMSO controls; higher = more presynaptic puncta (synapse-promoting)
# Settings: 3 µM; 72 h
# 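Further: immunostained co-cultures imaged by high-content microscopy, Z-score per plate against mean and SD of 0.1% DMSO wells, compounds added on differentiation day 18, analysed day 21.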
row,SMILES,presynaptic density (Z-score)
1,O=C(Nc1cccc(Cl)c1)Nc1ncc(CCNc2ncnc3ccsc23)s1 [SNS-314 Mesylate],-0.232
2,CC(NC(=O)Cc1cc(F)cc(F)c1)C(=O)NC1C(=O)N(C)c2ccccc2-c2ccccc21 (stereo not drawn),-0.744
3,CCc1c2c(nc3ccc(O)cc13)-c1cc3c(c(=O)n1C2)COC(=O)[C@]3(O)CC,0.761
4,CCCc1nc2c(C)cc(-c3nc4ccccc4n3C)cc2n1Cc1ccc(-c2ccccc2C(=O)O)cc1,-0.154
5,O=S(=O)(c1ccccc1)c1cnc2c(N3CCNCC3)cccc2c1,-0.943
6,Nc1nc(CC(=O)Nc2ccc(CCNC[C@H](O)c3ccccc3)cc2)cs1 [Mirabegron],-0.111
7,O=C(NCc1ccccc1)c1csc(Nc2ccncn2)n1 [Thiazovivin],0.74
8,Cc1ccc(S(=O)(=O)NC(=O)NN2CC3CCCC3C2)cc1 (stereo not drawn),0.0878
9,C[C@@H](c1ncncc1F)[C@](O)(Cn1cncn1)c1ccc(F)cc1F,0.265
10,C=CCNC1=C2C[C@@H](C)C[C@H](OC)[C@H](O)[C@@H](C)/C=C(\C)[C@H](OC(N)=O)[C@@H](OC)/C=C\C=C(/C)C(=O)NC(=CC1=O)C2=O [17-AAG (Tanespimycin)],0.868
11,C[C@@H]1CCN(C(=O)CC#N)C[C@@H]1N(C)c1ncnc2[nH]ccc12,-0.892
12,Nc1ncnc2c1c(-c1cccc(OCc3ccccc3)c1)cn2C1CC(CN2CCCC2)C1 (stereo not drawn),-1.9
13,CC(C)C[C@H](NC(=O)[C@H](Cc1ccccc1)NC(=O)c1cnccn1)B(O)O [Bortezomib (PS-341)],-3.27
14,NC(=O)c1ccc(-c2nc(-c3ccc4c(c3)OCO4)c(-c3ccccn3)[nH]2)cc1,0.232
15,C[C@]1(O)C[C@@H](c2nc(-c3ccc4ccc(-c5ccccc5)nc4c3)c3c(N)nccn32)C1 [OSI-906 (Linsitinib)],0.349
16,C=CC(=O)Nc1cccc(Oc2nc(Nc3ccc(N4CCN(C)CC4)cc3OC)ncc2Cl)c1,-0.275
17,O=C(Nc1ccc(S(=O)(=O)Nc2ccccc2Cl)c(Cl)c1)c1ccccn1,-0.71
18,CN1CCN(c2nc(C3=C(c4c[nH]c5ccccc45)C(=O)NC3=O)c3ccccc3n2)CC1 [AEB071 (Sotrastaurin)],-0.719
19,COC(=O)CCSCc1ccc(-c2onc(C)c2NC(=O)OC(C)c2ccccc2Cl)cc1 (stereo not drawn),-0.843

row,SMILES,presynaptic density (Z-score)
1,COc1ccc2c(c1)c(C1=C(c3c[nH]c4ccccc34)C(=O)NC1=O)cn2CCCN(C)C,-0.96
2,COc1ccc2cc([C@H](C)C(=O)O)ccc2c1 [Naproxen],-1.04
3,N#CC[C@H](C1CCCC1)n1cc(-c2ncnc3[nH]ccc23)cn1,0.202
4,O=C(Nc1ccccc1-c1cn2c(CN3CCNCC3)csc2n1)c1cnc2ccccc2n1,-1.26
5,"O=[N+]([O-])c1ccc2c(c1)S(=O)(=O)C=C2 [6-Nitrobenzo[b]thiophene 1,1-dioxide]",0.915
6,Cc1cc(Nc2ncc(Cl)c(Nc3ccccc3S(=O)(=O)C(C)C)n2)c(OC(C)C)cc1C1CCNCC1,0.147
7,O=C(c1ccc(Nc2nccc(-c3cc4ccccc4s3)n2)cc1)N1CCC(N2CCCC2)CC1,0.27
8,CCOC(=O)CCNc1cc(N2CCc3ccccc3CC2)nc(-c2ccccn2)n1,-3.3
9,CC1C(=O)OC2C(O)C34C5CC(C(C)(C)C)C36C(OC(=O)C6O)OC4(C(=O)O5)C12O (stereo not drawn) [Ginkgolide B],-0.504
10,C[C@H](N[C@@H](CCc1ccccc1)C(=O)O)C(=O)N1CCC[C@H]1C(=O)O,-0.963
11,C=CCn1c(=O)c2cnc(Nc3ccc(N4CCN(C)CC4)cc3)nc2n1-c1cccc(C(C)(C)O)n1,1.16
12,NCC(=O)Nc1ccc(-n2nc(C(F)(F)F)cc2-c2ccc3c(ccc4ccccc43)c2)cc1,-0.52
13,CCc1nc(N)nc(N)c1-c1ccc(Cl)cc1,-0.391
14,O=C(Nc1ccccc1)c1cc([N+](=O)[O-])ccc1Cl,-0.00538
15,O[C@@H](COc1cccc2ncccc12)CN1CCN(C2c3ccccc3[C@@H]3[C@H](c4ccccc42)C3(F)F)CC1 (stereo partly drawn),-1.51
16,COc1cc(-c2ncn(/C=C\C(=O)OC(C)C)n2)cc(C(F)(F)F)c1,-0.959
17,CC(C)n1c(/C=C/C(O)CC(O)CC(=O)O)c(-c2ccc(F)cc2)c2ccccc21 (stereo not drawn) [Fluvastatin Sodium],1.53
18,Cc1cc(NC(=O)Nc2ccc(N(C)C)cc2)c2cc(F)cc(F)c2n1,0.301
19,Cc1cc(Nc2cc(N3CCN(C)CC3)nc(Sc3ccc(NC(=O)C4CC4)cc3)n2)n[nH]1,-2.31
